Measurements reported in PubChem BioAssay AID1345085 (National Center for Advancing Translational Sciences (NCATS), 2018).
Results filed as inconclusive are left out. Entries that show only a call come without a potency. The source made the active and inactive calls. Calls follow the shape of the dose curve; as a rule, active = well fitted cell-killing curve with a large enough effect; inconclusive = small, poorly fitted or top-dose-only effect, or effect the other way; inactive = no such curve, though single readings can be large or run the other way.

What follows are compounds tested on SW626 (assay: Confirmatory qHTS for gynecologic anti-cancer compounds from libraries of approved drugs and bioactive compounds). Settings: gynecologic cancer cell panel viability, ATPlite luminescence, 48 h; series mostly up to 57.6 µM.
How it was run: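 Viability is measured as ATP-dependent luciferase light using ATPlite, read 15 min after reagent addition at room temperature. Compounds, in DMSO, span 57.5 uM down to 0.977 nM over 11 threefold steps for 48 h.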
Also: nearly all actives have a fitted effect of over 55% in size.
Potency is read from the fitted curve at half-maximal effect.

SMILES	Potency
N=C(N)c1ccc(OCCCCCOc2ccc(C(=N)N)cc2)cc1	inactive
C1CCC(C(CC2CCCCN2)C2CCCCC2)CC1 (centres undefined)	27.3 µM (active)
CC[C@@]1(O)C(=O)OCc2c1cc1n(c2=O)Cc2c-1nc1ccccc1c2/C=N/OC(C)(C)C	0.217 µM (active)
O=c1[nH]c(=O)n([C@H]2C[C@H](O)[C@@H](CO)O2)cc1Br	inactive
CN(C)CC/C=C1\c2ccccc2COc2ccccc21	inactive
CS(=O)(=O)c1ccc(-c2cnc(N)c(C(=O)Nc3ccccc3)n2)cc1	inactive
Cc1cc(Nc2nc(N[C@@H](C)c3ccc(F)cc3)c(C#N)cc2F)n[nH]1	5.44 µM (active)
C[C@@]1(C(=O)Nc2ccc(F)nc2)CCCN1c1nc(Nc2cc(C3CC3)[nH]n2)c2cccn2n1	inactive
COc1cc(-c2nn(C3CCC(N4CCN(C(C)=O)CC4)CC3)c3ncnc(N)c23)ccc1NC(=O)c1cc2ccccc2n1C (centres undefined)	27.3 µM (active)
COc1ccc(OC)c(-c2nnc3ccc(-c4ccc(OC)c(O[C@@H]5CCOC5)c4)nn23)c1	8.63 µM (active)
COC(C(=O)N1Cc2[nH]nc(NC(=O)c3ccc(N4CCN(C)CC4)cc3)c2C1)c1ccccc1 (centres undefined)	inactive
CC[C@@]1(O)C(=O)OCc2c1cc1n(c2=O)Cc2cc3cc(O)ccc3nc2-1	0.217 µM (active)
O=C(Nc1cccnc1)N1CCC(Cc2cccc(Oc3ccc(C(F)(F)F)cn3)c2)CC1	inactive
CCN1CCN(Cc2ccc(-c3cc4c(NC(C)c5ccccc5)ncnc4[nH]3)cc2)CC1 (centres undefined)	27.3 µM (active)
